Rows were chosen to be rich in hits. Some 9.3% of all compounds tested hit in one or more screens of this group.
M1 antag – antagonists of rat M1 muscarinic receptor; CHO-M1 cells, Fluo-4 calcium, ACh EC80 antagonist mode; hits give low values; B-score at 10 µM; P08482; AID 628; 3.4% of 64,000 active;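 active = calcium fluorescence response, raw or row-and-column corrected B-score, differing from the plate sample mean either way at a set confidence level, mostly lower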
Target sequence (P08482 whole entry, looked up): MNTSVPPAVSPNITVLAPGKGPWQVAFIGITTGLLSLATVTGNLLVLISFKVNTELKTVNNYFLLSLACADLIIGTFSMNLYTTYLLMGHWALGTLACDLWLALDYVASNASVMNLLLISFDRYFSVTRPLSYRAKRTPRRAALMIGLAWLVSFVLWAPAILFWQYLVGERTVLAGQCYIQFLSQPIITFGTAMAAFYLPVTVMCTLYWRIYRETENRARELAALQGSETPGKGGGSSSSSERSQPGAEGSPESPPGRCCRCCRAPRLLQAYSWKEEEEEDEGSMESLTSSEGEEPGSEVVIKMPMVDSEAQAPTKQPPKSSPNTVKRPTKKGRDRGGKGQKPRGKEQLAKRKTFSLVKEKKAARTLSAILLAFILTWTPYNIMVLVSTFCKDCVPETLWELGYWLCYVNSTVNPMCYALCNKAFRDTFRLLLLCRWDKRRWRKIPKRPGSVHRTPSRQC
Htt clearance – mutant huntingtin protein clearance; HeLa Exon1htt(103Q)mCFP, aggregate imaging; zero = plate's median compound well; inhibition, % at 1.5 µM; 0.42% of 47,000 active; AID 853;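 active = inhibition of aggregate fluorescence above about 70%, also judged a hit by eye on the cell image, limit read from the data, passing the limit was not always enough; inconclusive = no rule stated for this call; inactive = not judged a hit on image review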;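 also: cells exposed to compound for three days before fixation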
Fluor 339 460 – intrinsic fluorescence of library compounds, ex339/em460 – biochemical, MLSMR library, data from DPM-DC assay, artefact control, profiling panel; 5.5% of 65,000 active; compound autofluorescence, ex339/em460 nm, NADH buffer; hits give high values; 1 = no-compound wells, NADH background; fluorescence fold increase at 10 µM;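 active = at 10 µM, mean starting fluorescence two-fold or more over control wells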;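 also: signal is the first read of a kinetic run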
M1 ag – agonists of M1 muscarinic receptor; CHO-M1 cells, Fluo-4 calcium fluorescence, agonist mode; hits give high values; B-score at 10 µM; 3% of 64,000 active;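 active = fluorescence rise, raw or as B-score row- and column-corrected plate score, outside the 99.7% band of its plate's samples, either direction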
NADH enzymes – inhibition of NAD/NADH coupling enzymes, library profiling; coupled PK/LDH NADH assays, four targets; IC50, µM (titrated, usually from 10 µM); 0.02% of 65,000 active; AID 774;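 active = single-dose screening hits from any of four coupled enzyme assays that gave an IC50 when retested across doses; inconclusive = no clear call, values can overlap the other calls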;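 also: the DPM-DC format reads NADH fluorescence rather than 340 nm absorbance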
Abs 340nm – compounds absorbing at 340 nm; compound absorbance at 340 nm, fold over control; fold change at 10 µM; 65,000 tested, under 10 active; AID 708;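 active = at 10 µM dose, initial 340 nm absorbance at least 2 fold that of control wells; inactive = change under 2 fold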;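 also: initial absorbance extrapolated from kinetic A340 decline of NADH oxidation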
M1 agonist conf – confirmation of rat M1 muscarinic receptor agonists. shares compounds with M1 ag. CHO-M1 cells, Fluo-4 calcium fluorescence, agonist mode; actives lie on both sides. fluorescence change (max-min) at 10 µM. 19% of 1,700 active. AID 1488;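 active = fluorescence change differs from the solvent-only DMSO control mean at a set confidence level in both duplicate runs; inconclusive = differs from solvent-only control mean in just one of two runs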;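 also: an EC20 dose of acetylcholine follows compound addition during the same imaging run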
M4 agonist ctr – activates rat M4 receptor in counter-screen for M1 agonists. shares compounds with M1 ag. CHO M4/Gqi5 cells, Fluo-4 calcium fluorescence, agonist mode; actives lie on both sides. fluorescence change (max-min) at 10 µM. 9% of 1,700 active. AID 1741;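 active = fluorescence change differing from the plate's solvent-only control wells at 99.7% confidence in both duplicates, whether higher or lower; inconclusive = differs from solvent controls in only one of two duplicates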
A number is an active result.

CC(C)C(c1nnnn1C1CCCCC1)N1CCN(c2ncccn2)CC1 (configuration not stated) was read as M1 antag inactive, Fluor 339 460 inactive, M1 ag 4.4, NADH enzymes inactive, Abs 340nm inactive, M1 agonist conf inactive and M4 agonist ctr inactive.
Screening COc1ccccc1N1CCN(C(c2cc3ccc(C)cc3[nH]c2=O)c2nnnn2C2CCCC2)CC1 (configuration not stated) returned M1 antag inactive, Htt clearance inactive, Fluor 339 460 inactive, M1 ag -2.5, NADH enzymes inactive, Abs 340nm inactive, M1 agonist conf inconclusive and M4 agonist ctr inactive.
`CN(C)c1ccc(NC(=O)c2sc(SCC(=O)Nc3nccs3)nc2N)cc1` gave M1 antag inactive, Fluor 339 460 inactive, M1 ag 7.1, NADH enzymes inactive, Abs 340nm inactive, M1 agonist conf inactive and M4 agonist ctr inconclusive.
For CC(C)(CC(=O)N1CCN(c2ccc(Cl)cc2)CC1)CC1=NS(=O)(=O)c2ccccc2N1 the results were M1 antag -3.2, Fluor 339 460 inactive, M1 ag 11, NADH enzymes inactive, Abs 340nm inactive, M1 agonist conf inconclusive and M4 agonist ctr inactive.
For Cc1ccc(-n2c(C)nc3c(cnn3-c3ccc(F)cc3)c2=O)cc1C the results were M1 antag inactive, Htt clearance inactive, Fluor 339 460 inactive, M1 ag 3.5, NADH enzymes inactive, Abs 340nm inactive, M1 agonist conf inactive and M4 agonist ctr inconclusive.
`CCC(Oc1ccccc1)C(=O)Nc1ccc(S(=O)(=O)NCC2CCCO2)cc1` (configuration not stated) gave M1 antag inactive, Htt clearance inactive, Fluor 339 460 inactive, M1 ag -2.2, NADH enzymes inactive, Abs 340nm inactive, M1 agonist conf inactive and M4 agonist ctr inactive.
`Cc1cc(-n2c(C)cc(C(=O)COc3ccc4ccc(=O)oc4c3)c2C)no1` gave M1 antag inactive, Fluor 339 460 4.2, M1 ag 6.2, NADH enzymes inactive, Abs 340nm inactive, M1 agonist conf inconclusive and M4 agonist ctr inactive.
COc1ccc(-n2c(O)c(/C=N/n3cnnc3)c3ccccc3c2=O)cc1 was read as M1 antag inactive, Fluor 339 460 2.1, M1 ag 15, NADH enzymes inactive, Abs 340nm inactive, M1 agonist conf 164 and M4 agonist ctr inactive.
CCCNC(=O)c1c[nH]c2ccc(S(=O)(=O)N(C)c3ccc(OCC)cc3)cc2c1=O was read as M1 antag inactive, Htt clearance inactive, Fluor 339 460 inactive, M1 ag inactive, NADH enzymes inactive and Abs 340nm inactive.
Screening COc1ccc(-n2c(Cc3cc(=O)[nH]c(=O)[nH]3)nnc2SCC(=O)N2CCCC2)cc1 returned M1 antag inactive, Htt clearance inactive, Fluor 339 460 inactive, M1 ag 3.5, NADH enzymes inactive, Abs 340nm inactive, M1 agonist conf inactive and M4 agonist ctr inactive.
Screening COc1ccc(S(=O)(=O)Cc2ccc(C(=O)NCCc3ccc(S(N)(=O)=O)cc3)o2)cc1 returned M1 antag inactive, Htt clearance inactive, Fluor 339 460 inactive, M1 ag 3.8, NADH enzymes inactive, Abs 340nm inactive, M1 agonist conf inconclusive and M4 agonist ctr inactive.
Cc1ccc(S(=O)(=O)n2nc(-c3ccc(Cl)cc3)nc2NCc2ccco2)cc1 was read as M1 antag inactive, Htt clearance inactive, Fluor 339 460 inactive, M1 ag 26, NADH enzymes inactive, Abs 340nm inactive, M1 agonist conf inactive and M4 agonist ctr inactive.
`Cn1c(=O)c2c(nc(NCc3ccccc3)n2CCCc2ccccc2)n(C)c1=O` gave M1 antag 2.5, Htt clearance inactive, Fluor 339 460 inactive, M1 ag 15, NADH enzymes inactive, Abs 340nm inactive, M1 agonist conf inconclusive and M4 agonist ctr inactive.
O=C(Nc1ncnc2sc3c(c12)CCCCC3)c1ccco1 was read as M1 antag -10, Htt clearance inactive, Fluor 339 460 inactive, M1 ag 37, NADH enzymes inactive, Abs 340nm inactive, M1 agonist conf inactive and M4 agonist ctr inactive.
`Cn1c(=O)c2c(nc(N3CCN(Cc4ccccc4)CC3)n2CCCc2ccccc2)n(C)c1=O` gave M1 antag inactive, Htt clearance inactive, Fluor 339 460 inactive, M1 ag 4.2, NADH enzymes inactive, Abs 340nm inactive, M1 agonist conf inactive and M4 agonist ctr inactive.
Screening CCOC(=O)c1ncn2c1C(=O)OC2(C)C returned Fluor 339 460 inactive, NADH enzymes inactive and Abs 340nm inactive.
`CCOC(=O)c1sc2nc(CC(=O)OC)nc(NCc3ccco3)c2c1C` gave M1 antag inactive, Htt clearance inactive, Fluor 339 460 inactive, M1 ag inactive, NADH enzymes inactive and Abs 340nm inactive.
`Cc1nn(-c2ccccc2)c(C)c1C(=O)Nc1nnc(-c2ccco2)o1` gave M1 antag inactive, Htt clearance inactive, Fluor 339 460 inactive, M1 ag inactive, NADH enzymes inactive and Abs 340nm inactive.
`O=C(c1c(Cl)nc2sccn12)N1CCN(c2cccc(Cl)c2)CC1` gave M1 antag inactive, Htt clearance inactive, Fluor 339 460 inactive, M1 ag inactive, NADH enzymes inactive and Abs 340nm inactive.
Screening O=C(CN1C(=O)C2C3C=CC(C3)C2C1=O)N1CCc2ccccc2C1 (configuration not stated) returned M1 antag inactive, Htt clearance inactive, Fluor 339 460 inactive, M1 ag inactive, NADH enzymes inactive and Abs 340nm inactive.
For CC1CCCCN1C(=O)Nc1cccc(Cl)c1 (configuration not stated) the results were M1 antag -19, Htt clearance inactive, Fluor 339 460 inactive, M1 ag 16, NADH enzymes inactive, Abs 340nm inactive, M1 agonist conf inconclusive and M4 agonist ctr inactive.
Cc1ccc(/C=c2\sc3nc(-c4ccccc4Br)nn3c2=O)o1 was read as M1 antag inactive, Htt clearance inactive, Fluor 339 460 inactive, M1 ag inactive, NADH enzymes inactive and Abs 340nm inactive.
`COC(=O)c1oc2ccc(Br)cc2c1NC(=O)CCN1CCOCC1` gave M1 antag inactive, Fluor 339 460 inactive, M1 ag inactive, NADH enzymes inactive and Abs 340nm inactive.
`COc1ccc(S(=O)(=O)Cc2ccc(C(=O)N3CCN(c4ccc(Cl)cc4)CC3)o2)cc1` gave M1 antag inactive, Htt clearance inactive, Fluor 339 460 inactive, M1 ag 2.3, NADH enzymes inactive, Abs 340nm inactive, M1 agonist conf inactive and M4 agonist ctr inactive.
Screening OCCCc1nc2n(n1)C(c1ccccc1Cl)C=C(c1cccs1)N2 (configuration not stated) returned M1 antag inactive, Fluor 339 460 3.8, M1 ag 33, NADH enzymes inactive, Abs 340nm inactive, M1 agonist conf 206 and M4 agonist ctr 197.
Screening Cc1cc(C(F)(F)F)c2c(=O)[nH]c(=O)n(Cc3ccccc3)c2n1 returned M1 antag inactive, Fluor 339 460 inactive, M1 ag inactive, NADH enzymes inactive and Abs 340nm inactive.

Screening results: PubChem BioAssay, several laboratories
